Reference: PubChem BioAssay
Calls of active or inactive are those of the source.

Experiments:
[1] = tested on: PRMT1 (protein arginine N-methyltransferase 1); assay: PRMT1 binders on small-molecule microarrays, primary screen, biochemical, small-molecule microarray, 635 nm fluorescence (AID 1088); settings: small-molecule microarray binding, higher = more signal;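 also: binding of Prmt1 protein to compounds spotted on small-molecule microarray slides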
[2] = yeast growth modulation, basal conditions, primary screen, YJM789 clinical isolate, OD600, 24 h (AID 1089);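 also: growth of clinical yeast isolate S. cerevisiae YJM 789 seeded 1000 cells per well; test concentration not given here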; settings: S. cerevisiae YJM789 growth, higher = more signal, called active from +8 up or from −8 down
[3] = fission yeast growth modulation, primary screen, strain 972, OD600, 24 h, no modulator (AID 1090);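 also: basal condition with compound alone and no growth modifier present; test concentration not given here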; settings: S. pombe 972 growth, higher = more signal, called active from +8 up or from −8 down
[4] = S. cerevisiae growth modulation with rapamycin, primary screen, strain BY4716, OD600, 96 h (AID 1091); settings: higher = more signal, called active from +8 up or from −8 down; also: test concentration not given here
[5] = target: Torsin-1A-interacting protein 2 (Homo sapiens) (UniProt Q8NFQ8); assay: LULL1 binders on small-molecule microarray, primary screen, cell lysate, human LULL1 lysate, 635/667 nm fluorescence (AID 1092); settings: hLULL1 lysate binding, 635 nm fluorescence, higher = more signal;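 also: probe is lysate of COS7 cells overexpressing human LULL1; score merges per-feature 667 nm fluorescence with signal-to-noise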
Sequence of Torsin-1A-interacting protein 2 (Homo sapiens) (Q8NFQ8 whole entry, looked up): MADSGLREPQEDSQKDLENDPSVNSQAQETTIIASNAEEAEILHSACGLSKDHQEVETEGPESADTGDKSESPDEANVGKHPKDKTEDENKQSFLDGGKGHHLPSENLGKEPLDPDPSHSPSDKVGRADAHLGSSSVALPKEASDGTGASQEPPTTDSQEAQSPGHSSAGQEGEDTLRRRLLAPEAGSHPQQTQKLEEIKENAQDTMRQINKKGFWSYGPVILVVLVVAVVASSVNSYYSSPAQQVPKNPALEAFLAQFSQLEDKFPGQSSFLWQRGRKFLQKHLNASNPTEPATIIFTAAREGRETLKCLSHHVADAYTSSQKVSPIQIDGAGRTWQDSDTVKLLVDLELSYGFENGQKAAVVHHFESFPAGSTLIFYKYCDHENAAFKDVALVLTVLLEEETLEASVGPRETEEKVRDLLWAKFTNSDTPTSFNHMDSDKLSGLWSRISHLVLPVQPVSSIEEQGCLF

[6] = E. coli growth modulation, two-sided OD650, primary screen, E. coli filamentation project, strain DRC41, 24 h (AID 1093); settings: OD650, 24 h, higher = more signal, called active from +8 up or from −8 down;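 also: MC1000 strain lacking acrAB efflux and sulA so SOS filamentation is blocked; test concentration not given here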
[7] = small-molecule microarray binders of probe aLefty2, primary screen, biochemical, biotinylated probe, 635/667 nm fluorescence (AID 1094); settings: higher = more signal;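 also: score merges spot fluorescence near 667 nm with spot signal-to-noise ratio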
[8] = tested on: Noggin (protein binding on small-molecule microarray); assay: Noggin binders on small-molecule microarray, primary screen, biochemical, 635/667 nm fluorescence (AID 1095); settings: 635 nm fluorescence, higher = more signal;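 also: score merges 667 nm feature fluorescence with signal to noise over triplicate slides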
[9] = target: Neurogenic locus notch homolog protein 3 (Homo sapiens) (UniProt Q9UM47); assay: NOTCH3 binders on small-molecule microarray, primary screen, biochemical, 635/667 nm fluorescence (AID 1096); settings: NOTCH3 binding, 635 nm fluorescence, higher = more signal
Sequence of Neurogenic locus notch homolog protein 3 (Homo sapiens) (Q9UM47 whole entry, looked up): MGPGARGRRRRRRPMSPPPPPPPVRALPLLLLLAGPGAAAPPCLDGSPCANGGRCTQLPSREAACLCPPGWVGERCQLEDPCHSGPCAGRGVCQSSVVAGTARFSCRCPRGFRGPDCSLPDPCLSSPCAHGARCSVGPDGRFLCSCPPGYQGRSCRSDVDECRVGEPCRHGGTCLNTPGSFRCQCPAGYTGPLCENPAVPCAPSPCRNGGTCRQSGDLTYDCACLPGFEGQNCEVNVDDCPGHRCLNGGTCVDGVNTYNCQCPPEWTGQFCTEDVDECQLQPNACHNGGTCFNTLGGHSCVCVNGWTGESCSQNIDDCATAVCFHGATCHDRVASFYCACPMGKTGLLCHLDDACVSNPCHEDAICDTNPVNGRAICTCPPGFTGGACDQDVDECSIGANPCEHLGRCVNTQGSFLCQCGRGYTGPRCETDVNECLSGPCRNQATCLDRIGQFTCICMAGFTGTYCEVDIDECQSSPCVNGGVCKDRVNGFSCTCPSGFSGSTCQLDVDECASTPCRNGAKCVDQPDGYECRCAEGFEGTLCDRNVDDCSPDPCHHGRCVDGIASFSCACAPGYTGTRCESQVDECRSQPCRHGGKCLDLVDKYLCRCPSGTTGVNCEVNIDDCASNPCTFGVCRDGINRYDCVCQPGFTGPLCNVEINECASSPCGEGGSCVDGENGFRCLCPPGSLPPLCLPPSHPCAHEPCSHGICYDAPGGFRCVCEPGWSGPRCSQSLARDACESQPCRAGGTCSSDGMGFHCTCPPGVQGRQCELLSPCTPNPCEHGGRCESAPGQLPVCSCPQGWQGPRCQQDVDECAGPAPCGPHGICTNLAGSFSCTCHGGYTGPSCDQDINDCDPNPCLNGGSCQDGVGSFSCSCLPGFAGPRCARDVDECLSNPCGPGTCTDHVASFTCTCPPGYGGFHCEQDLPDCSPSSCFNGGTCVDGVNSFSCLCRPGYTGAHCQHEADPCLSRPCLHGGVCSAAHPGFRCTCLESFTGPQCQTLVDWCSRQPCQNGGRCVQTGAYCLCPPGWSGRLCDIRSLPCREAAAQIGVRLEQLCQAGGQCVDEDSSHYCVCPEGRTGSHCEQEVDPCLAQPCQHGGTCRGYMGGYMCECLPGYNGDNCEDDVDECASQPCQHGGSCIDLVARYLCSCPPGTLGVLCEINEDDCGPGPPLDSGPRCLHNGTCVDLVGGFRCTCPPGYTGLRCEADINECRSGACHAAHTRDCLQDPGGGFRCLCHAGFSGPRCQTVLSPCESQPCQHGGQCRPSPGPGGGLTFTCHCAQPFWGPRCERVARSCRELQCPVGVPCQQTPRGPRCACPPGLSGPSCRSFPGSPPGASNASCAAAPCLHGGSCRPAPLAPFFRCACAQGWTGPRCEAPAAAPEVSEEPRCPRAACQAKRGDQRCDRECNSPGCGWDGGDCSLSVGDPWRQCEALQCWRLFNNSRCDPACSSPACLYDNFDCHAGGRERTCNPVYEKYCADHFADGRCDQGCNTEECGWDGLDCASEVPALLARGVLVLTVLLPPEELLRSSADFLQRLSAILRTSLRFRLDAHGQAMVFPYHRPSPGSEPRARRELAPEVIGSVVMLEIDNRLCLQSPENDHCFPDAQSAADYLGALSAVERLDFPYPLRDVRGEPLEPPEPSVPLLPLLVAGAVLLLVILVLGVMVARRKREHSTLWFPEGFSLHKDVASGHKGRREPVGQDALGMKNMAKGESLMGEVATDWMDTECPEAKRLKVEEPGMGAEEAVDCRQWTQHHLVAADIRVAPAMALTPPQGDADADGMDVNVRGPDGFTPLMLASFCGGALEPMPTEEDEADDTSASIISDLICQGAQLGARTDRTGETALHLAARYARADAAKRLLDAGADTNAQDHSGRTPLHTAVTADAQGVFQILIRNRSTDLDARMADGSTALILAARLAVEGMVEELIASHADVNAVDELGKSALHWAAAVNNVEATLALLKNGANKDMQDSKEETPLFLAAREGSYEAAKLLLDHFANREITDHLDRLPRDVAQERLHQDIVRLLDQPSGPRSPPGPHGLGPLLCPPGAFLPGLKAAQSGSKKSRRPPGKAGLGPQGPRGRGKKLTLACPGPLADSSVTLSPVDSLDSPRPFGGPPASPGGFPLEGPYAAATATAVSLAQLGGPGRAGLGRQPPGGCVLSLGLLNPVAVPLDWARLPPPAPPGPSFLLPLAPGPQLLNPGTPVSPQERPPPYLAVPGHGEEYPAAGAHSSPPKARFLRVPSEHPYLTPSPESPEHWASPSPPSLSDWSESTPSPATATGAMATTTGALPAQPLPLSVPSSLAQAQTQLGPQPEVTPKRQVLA

[10] = small-molecule microarray binders of probe aEGFR, primary screen, biochemical, biotinylated probe, 635/667 nm fluorescence (AID 1097); settings: higher = more signal;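 also: probe is a biotinylated anti-EGFR antibody binding compounds printed on slides; score combines fluorescence near 667 nm and signal to noise of each spot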
[11] = tested on: Plasmodium falciparum Sir2 (PF13_0152, Sir2A); assay: pfSir2 binders on small-molecule microarrays, primary screen, biochemical, small-molecule microarray, 635 nm fluorescence (AID 1098); settings: small-molecule microarray binding, fluorescence 635 nm; higher = more signal;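 also: score merges spot fluorescence intensity with its signal-to-noise ratio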
[12] = small-molecule microarray binders of probe aDKK1, primary screen, biochemical, biotinylated probe, 635/667 nm fluorescence (AID 1099); settings: higher = more signal;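 also: score merges 667nm spot fluorescence with signal to noise across triplicate slides; reference of the scale not given here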
[13] = small-molecule microarray binders of probe aCHRDL2, primary screen, biochemical, biotinylated probe, 635/667 nm fluorescence (AID 1100); settings: higher = more signal
[14] = splicing luciferase reporter signal modulators, primary screen, spliceosome inhibition project, cell-based, HEK293, splice +/- reporter (AID 1101); settings: luminescence, 24 h, higher = more signal, called active from +8 up or from −8 down;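 also: HEK293 cells carrying a splicing-competent luciferase reporter gene; test concentration not given here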
[15] = target: Fibroblast growth factor 10 (Homo sapiens) (UniProt O15520); assay: FGF10 binders on small-molecule microarrays, primary screen, biochemical, small-molecule microarray, 635 nm fluorescence (AID 1102); settings: FGF10 binding, fluorescence 635 nm, higher = more signal
Sequence of Fibroblast growth factor 10 (Homo sapiens) (O15520 whole entry, looked up): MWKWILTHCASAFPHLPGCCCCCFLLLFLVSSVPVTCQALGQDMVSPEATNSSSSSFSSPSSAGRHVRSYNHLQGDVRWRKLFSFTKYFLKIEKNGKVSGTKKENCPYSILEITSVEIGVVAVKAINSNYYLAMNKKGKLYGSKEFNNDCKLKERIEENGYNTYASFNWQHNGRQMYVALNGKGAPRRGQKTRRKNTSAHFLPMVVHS

[16] = tested on: glycogen synthase kinase-3 (GSK3A per assay name; protocol says GSK3B); assay: GSK3 binders on small-molecule microarrays, primary screen, biochemical, small-molecule microarray, 635 nm fluorescence, GSK3A (AID 1103); settings: small-molecule microarray binding, fluorescence 635 nm; higher = more signal; also: the record names both GSK3A and GSK3B
[17] = target: Epidermal growth factor receptor (Homo sapiens) (UniProt P00533); assay: EGFR binders on small-molecule microarrays, primary screen, biochemical, small-molecule microarray, 635 nm fluorescence (AID 1104); settings: EGFR binding, higher = more signal;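 also: score merges 667 nm emission intensity with spot signal to noise over triplicate slides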
Sequence of Epidermal growth factor receptor (Homo sapiens) (P00533 whole entry, looked up): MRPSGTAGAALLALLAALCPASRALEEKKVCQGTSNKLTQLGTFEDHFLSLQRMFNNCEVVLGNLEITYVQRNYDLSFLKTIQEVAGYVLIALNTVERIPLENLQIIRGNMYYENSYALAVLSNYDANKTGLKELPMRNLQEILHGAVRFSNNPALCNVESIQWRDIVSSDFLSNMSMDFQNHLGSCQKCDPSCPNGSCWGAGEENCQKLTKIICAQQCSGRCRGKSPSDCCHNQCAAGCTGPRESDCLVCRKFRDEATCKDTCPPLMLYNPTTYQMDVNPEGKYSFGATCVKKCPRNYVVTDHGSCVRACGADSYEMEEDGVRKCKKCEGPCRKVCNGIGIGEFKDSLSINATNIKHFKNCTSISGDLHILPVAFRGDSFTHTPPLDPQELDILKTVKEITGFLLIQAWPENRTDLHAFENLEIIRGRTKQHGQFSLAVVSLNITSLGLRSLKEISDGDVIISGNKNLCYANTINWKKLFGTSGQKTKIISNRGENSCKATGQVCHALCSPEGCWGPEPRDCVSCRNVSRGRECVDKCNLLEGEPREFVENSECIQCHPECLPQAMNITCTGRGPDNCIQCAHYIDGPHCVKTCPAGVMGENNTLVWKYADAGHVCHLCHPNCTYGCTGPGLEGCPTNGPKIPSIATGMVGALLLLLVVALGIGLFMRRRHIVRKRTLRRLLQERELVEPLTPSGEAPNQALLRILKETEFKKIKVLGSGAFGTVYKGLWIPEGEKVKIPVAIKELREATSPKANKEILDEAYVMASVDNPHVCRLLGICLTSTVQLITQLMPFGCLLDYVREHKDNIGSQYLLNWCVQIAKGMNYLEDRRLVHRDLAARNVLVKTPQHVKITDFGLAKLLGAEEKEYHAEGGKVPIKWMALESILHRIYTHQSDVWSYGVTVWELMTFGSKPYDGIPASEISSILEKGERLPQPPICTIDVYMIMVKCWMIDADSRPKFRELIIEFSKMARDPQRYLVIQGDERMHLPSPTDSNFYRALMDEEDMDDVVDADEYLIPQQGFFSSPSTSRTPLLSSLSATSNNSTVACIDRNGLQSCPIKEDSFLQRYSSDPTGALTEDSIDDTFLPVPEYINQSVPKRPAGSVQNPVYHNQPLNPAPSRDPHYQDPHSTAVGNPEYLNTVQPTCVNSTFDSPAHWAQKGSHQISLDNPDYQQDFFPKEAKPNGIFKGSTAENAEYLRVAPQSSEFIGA

[18] = target: Follistatin-related protein 3 (Homo sapiens) (UniProt O95633); assay: FSTL3 binders on small-molecule microarrays, primary screen, biochemical, small-molecule microarray, 635 nm fluorescence (AID 1105); settings: FSTL3 binding, higher = more signal;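 also: score merges emission near 667 nm and signal to noise per printed spot across three slides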
Sequence of Follistatin-related protein 3 (Homo sapiens) (O95633 whole entry, looked up): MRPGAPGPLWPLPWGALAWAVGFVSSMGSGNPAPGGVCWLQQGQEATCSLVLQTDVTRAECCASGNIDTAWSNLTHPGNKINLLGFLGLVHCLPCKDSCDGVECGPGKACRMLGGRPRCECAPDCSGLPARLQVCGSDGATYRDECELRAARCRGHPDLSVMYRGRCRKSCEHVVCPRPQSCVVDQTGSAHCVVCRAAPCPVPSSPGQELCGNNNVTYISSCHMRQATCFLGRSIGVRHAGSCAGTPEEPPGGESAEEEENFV

[19] = target: Dickkopf-related protein 1 (Homo sapiens) (UniProt O94907); assay: DKK1 binders on small-molecule microarrays, primary screen, biochemical, small-molecule microarray, 635 nm fluorescence scan (AID 1106); settings: DKK1 binding, higher = more signal;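 also: score merges emission near 667 nm with signal to noise over three replicate slides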
Sequence of Dickkopf-related protein 1 (Homo sapiens) (O94907 whole entry, looked up): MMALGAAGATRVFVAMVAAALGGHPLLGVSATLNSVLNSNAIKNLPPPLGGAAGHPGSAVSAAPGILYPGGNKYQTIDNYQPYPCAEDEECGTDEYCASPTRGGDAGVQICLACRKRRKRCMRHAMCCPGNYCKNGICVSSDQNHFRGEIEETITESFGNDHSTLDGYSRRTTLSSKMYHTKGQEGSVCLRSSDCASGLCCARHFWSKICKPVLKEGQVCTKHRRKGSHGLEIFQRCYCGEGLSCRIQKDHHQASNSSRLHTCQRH

[20] = tested on: Inhibin beta A chain (activin A); assay: INHBA (activin A) binders on microarrays, primary screen, biochemical, small-molecule microarray, 635 nm fluorescence scan (AID 1107); settings: small-molecule microarray binding, higher = more signal;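 also: mouse activin A protein probed at 4.33 µg/mL on printed slides; score merges bound-protein fluorescence near 667 nm with spot signal-to-noise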

SMILES	composite z-score [1]	z-score [2]	z-score [3]	z-score [4]	composite z-score [5]	z-score [6]	composite z-score [7]	composite z-score [8]	composite z-score [9]	composite z-score [10]	composite z-score [11]	composite z-score [12]	composite z-score [13]	z-score [14]	composite z-score [15]	composite z-score [16]	composite z-score [17]	composite z-score [18]	composite z-score [19]	composite z-score [20]
CC1(C)C(=O)C(c2ccccc2)=C2CN3C(=O)N(CCc4ccccc4)C(=O)C3(Cc3ccccc3)C=C21 (stereo not given)	-0.377	0.672 (inactive)	2.28 (inactive)	5.82 (inactive)	2.83	-0.723 (inactive)	0.336	-0.264	1.12	0.164	0.155	1.06	1.12	0.917 (inactive)	0.363	0.182	-0.0726	0.949	-1.03	1.09
CO[C@H]1O[C@H](CO)[C@@H](OC(=O)Nc2ccc(C(F)(F)F)cc2)[C@H](OC(=O)Nc2ccccc2)[C@@H]1OC(=O)Nc1ccccc1	1.54	0.0975 (inactive)	0.252 (inactive)	0.168 (inactive)	3.11	-0.142 (inactive)	-0.0657	1.24	0.968	-0.289	1.02	-0.442	0.144	-0.577 (inactive)	1.07	1.23	0.74	0.743	0.295	0.378
CN1C(=O)C2C=CC(C(O)C(c3ccccc3)c3ccccc3)N(Nc3ccccc3)C2C1=O (stereo not given)	1.55	-0.272 (inactive)	-0.346 (inactive)	-0.125 (inactive)	3.46	-1.7 (inactive)	0.0336	-0.152	1.05	0.0209	0.929	0.724	0.883	0.559 (inactive)	1.11	1.32	0.247	1.07	-0.138	0.596
Oc1ccc2cc[n+](Cc3cccc(OC(F)(F)F)c3)cc2c1	0.488	0.573 (inactive)	0.439 (inactive)	4.58 (inactive)	1.65	0.713 (inactive)	-0.0541	1.26	0.646	-0.0177	1.36	-0.319	-0.576	0.609 (inactive)	0.837	-0.477	1.2	1.24	0.732	0.826
CCOC(=O)C1=CC[C@@H](c2cccc(Cl)c2)N(S(=O)(=O)c2ccc(C)cc2)[C@H]1c1ccc(C#N)cc1	1.56	0.914 (inactive)	1.99 (inactive)	2.58 (inactive)	3.18	-1.2 (inactive)	-0.0018	0.156	1.05	0.191	1.06	0.855	0.252	-0.201 (inactive)	0.841	1.32	0.36	1.41	0.49	0.582
CC(C)(C)OC(=O)CC[C@@]1(C(=O)NCC(O)CO)N=C(c2ccc(OCCCO)cc2)O[C@@H]1c1ccccc1 (stereo not given in full)	1.46	0.531 (inactive)	0.18 (inactive)	0.375 (inactive)	3.77	-0.103 (inactive)	0.0689	-0.364	0.356	-0.071	0.317	0.652	0.811	-0.658 (inactive)	0.989	0.0733	-1.19	-0.583	-0.693	0.203
Cc1c(NC(=O)/C(C#N)=C/C=C/c2ccccc2)c(=O)n(-c2ccccc2)n1C	0.311	0.243 (inactive)	-0.678 (inactive)	0.561 (inactive)	0.396	1.94 (inactive)	-0.31	0.244	0.478	-0.0293	0.504	-0.0814	-0.366	0.777 (inactive)	-0.0134	0.234	0.513	0.573	0.425	0.772
CCCCCCCCCCC(O)C1C=CC2C(=O)N(c3ccccc3)C(=O)C2N1Nc1ccc([N+](=O)[O-])cc1 (stereo not given)	1.57	0.0819 (inactive)	0.23 (inactive)	26.7 (active)	3.25	-0.734 (inactive)	-0.0059	0.186	1.09	-0.0828	1.34	-0.101	0.584	0.823 (inactive)	0.668	1.29	0.352	1.01	0.0052	0.559
[N-]=[N+]=Nc1ccccc1C[C@]1(C(=O)N2CCCCC2)N=C(c2ccc(OCCCO)cc2)O[C@H]1c1ccccc1N=[N+]=[N-]	1.56	0.0343 (inactive)	-10.4 (active)	1.51 (inactive)	3.48	-0.204 (inactive)	0.512	0.471	1.05	0.277	1.42	0.0941	1.18	-0.103 (inactive)	1.4	0.743	-0.0207	0.611	-0.235	1.25
C=C(CCCC)C(=O)CC[C@H](OC(=O)c1ccccc1-c1ccccc1C(=O)O)c1ccc(CO)o1	1.55	-0.521 (inactive)	0.162 (inactive)	0.437 (inactive)	1.99	0.251 (inactive)	-0.132	1.35	1.06	-0.065	1.15	-0.28	-0.635	0.144 (inactive)	1.51	1.1	0.264	1.2	1.02	0.64
